In PubChem BioAssay (NCI):
This is part of a sample that, as a whole, favours compounds with a hit. Of some 83,000 tested, about 20% had one in any assay.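 For each line, cells grew in 96-well plates with the test compound present at a single concentration for 48 hours.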 Activity calls are given as the source filed them. How the source made its calls: active means growth percent below 10; inactive means the rest.

Assays:
Experiment in all cases: NCI-60 one-dose screen, 48 h (100 = growth as untreated, 0 = no growth, -100 = all killed)
A549/ATCC NSCLC = details: 10 µM unless noted
DU-145 prostate = details: 10 µM unless noted
RXF 393 renal = details: 10 µM unless noted
SF-295 CNS = details: 10 µM unless noted
SF-539 CNS = details: 10 µM unless noted
UACC-257 melanoma = details: 10 µM unless noted
HCT-15 colon = details: 10 µM
HT29 colon = details: 10 µM unless noted
SNB-75 CNS = details: 10 µM unless noted
SK-MEL-5 melanoma = details: 10 µM unless noted
LOX IMVI melanoma = details: 10 µM unless noted
SK-MEL-2 melanoma = details: 10 µM unless noted
ACHN renal = details: 10 µM unless noted
CAKI-1 renal = details: 10 µM unless noted
A498 renal = details: 10 µM unless noted
HL-60(TB) leukemia = details: 10 µM unless noted
MOLT-4 leukemia = details: 10 µM
OVCAR-8 ovarian = details: 10 µM unless noted
IGROV1 ovarian = details: 10 µM
HS 578T breast = details: 10 µM unless noted

Measured: growth

Nc1c(Br)cc2c3c(cccc13)-c1ccccc1-2
inactive: A549/ATCC NSCLC 77.2% | DU-145 prostate 70% | RXF 393 renal 80.2% | SF-295 CNS 74.5% | SF-539 CNS 77.7% | UACC-257 melanoma 88.4% | HCT-15 colon 49.3% | HT29 colon 103% | SNB-75 CNS 60.9% | SK-MEL-5 melanoma 84.8% | LOX IMVI melanoma 53.7% | SK-MEL-2 melanoma 64.4% | ACHN renal 75.7% | CAKI-1 renal 57.4% | A498 renal 70.5% | HL-60(TB) leukemia 82.7% | MOLT-4 leukemia 53.8% | OVCAR-8 ovarian 70.9% | IGROV1 ovarian 48.1% | HS 578T breast 50%

CC(=O)N1N=C(c2ccccc2)CC1c1sc(N(CCCl)CCCl)nc1Cl (stereo not given)
inactive: A549/ATCC NSCLC 86.3% | DU-145 prostate 99.5% | RXF 393 renal 97.5% | SF-295 CNS 92.5% | SF-539 CNS 106% | UACC-257 melanoma 92.2% | HCT-15 colon 94.8% | HT29 colon 93.9% | SNB-75 CNS 83.1% | SK-MEL-5 melanoma 99.1% | LOX IMVI melanoma 103% | SK-MEL-2 melanoma 87.1% | ACHN renal 99.2% | CAKI-1 renal 80.2% | A498 renal 97.5% | HL-60(TB) leukemia 98% | MOLT-4 leukemia 86.7% | OVCAR-8 ovarian 95.8% | IGROV1 ovarian 101% | HS 578T breast 88%

O=[As]c1ccc(C(=O)c2ccc(Oc3ccccc3)cc2)cc1 (stereo not given)
inactive: HS 578T breast 59.7%
active: A549/ATCC NSCLC -94.8% | DU-145 prostate -94% | RXF 393 renal -100% | SF-295 CNS -65.1% | SF-539 CNS -98.4% | UACC-257 melanoma -99.4% | HCT-15 colon -78.3% | HT29 colon -77.6% | SNB-75 CNS -92% | SK-MEL-5 melanoma -100% | LOX IMVI melanoma -91.2% | SK-MEL-2 melanoma -95.2% | ACHN renal -100% | CAKI-1 renal -53.7% | A498 renal -97.7% | HL-60(TB) leukemia -23.4% | MOLT-4 leukemia -25.2% | OVCAR-8 ovarian -97.3% | IGROV1 ovarian -54.1%

C/C(=C\c1cc(C(F)(F)F)n(-c2ccc(N)cc2)n1)[C@@H]1C[C@@H]2O[C@]2(C)CCC[C@H](C)[C@H](O)[C@@H](C)C(=O)C(C)(C)[C@@H](O)CC(=O)O1
inactive: UACC-257 melanoma 26.6% | ACHN renal 31.9% | CAKI-1 renal 25.3% | IGROV1 ovarian 31.1%
active: A549/ATCC NSCLC 1.71% | DU-145 prostate -23.9% | RXF 393 renal -8.53% | SF-295 CNS 2.01% | SF-539 CNS -18.5% | HCT-15 colon 9.88% | SNB-75 CNS -16.2% | LOX IMVI melanoma 4.2% | A498 renal -0.114% | HL-60(TB) leukemia 0.265% | MOLT-4 leukemia 4.35% | OVCAR-8 ovarian 0.138% | HS 578T breast -11.5%

Cc1ccc(N)cc1[As]=[As]c1cc(N)ccc1C (stereo not given)
active: DU-145 prostate -40.6% | SF-539 CNS -94.5% | UACC-257 melanoma -97.3% | HCT-15 colon -68.5% | HT29 colon -84.6% | SNB-75 CNS -99.6% | SK-MEL-5 melanoma -87.2% | LOX IMVI melanoma -56.9% | ACHN renal -91.6% | CAKI-1 renal -91.2% | A498 renal -26.3% | HL-60(TB) leukemia -43.9% | MOLT-4 leukemia -29.9% | OVCAR-8 ovarian -95.3% | IGROV1 ovarian -90.8%
inactive: A549/ATCC NSCLC 69.8% | SF-295 CNS 73.2%

CC[C@H](C)[C@H](NC(=O)Nc1ccccc1)C(=O)N(C)[C@H](C[C@@H](OC(C)=O)c1nc(C(=O)N[C@@H](Cc2ccccc2)C[C@H](C)C(=O)OC)cs1)C(C)C
inactive: A549/ATCC NSCLC 23.5% | UACC-257 melanoma 60.6% | LOX IMVI melanoma 23.9% | ACHN renal 25.1% | MOLT-4 leukemia 15.7% | OVCAR-8 ovarian 14.6% | IGROV1 ovarian 22.2%
active: DU-145 prostate -3.41% | RXF 393 renal 0.067% | SF-295 CNS 4.42% | SF-539 CNS -26.3% | HCT-15 colon 9.43% | HT29 colon -23.1% | SNB-75 CNS 5.16% | SK-MEL-5 melanoma -70.3% | SK-MEL-2 melanoma -15% | A498 renal -15.6% | HL-60(TB) leukemia -17.2% | HS 578T breast 5.14%

CC(=O)O[C@H]1CC[C@H]2[C@@H]3CC[C@H]4CC=C(C)C[C@]4(C)[C@H]3CC[C@]12C
inactive: A549/ATCC NSCLC 107% | DU-145 prostate 106% | RXF 393 renal 111% | SF-295 CNS 103% | SF-539 CNS 96.2% | UACC-257 melanoma 111% | HCT-15 colon 98.6% | HT29 colon 98.4% | SNB-75 CNS 110% | LOX IMVI melanoma 102% | SK-MEL-2 melanoma 110% | ACHN renal 96.5% | CAKI-1 renal 50.7% | A498 renal 104% | HL-60(TB) leukemia 89.9% | MOLT-4 leukemia 94% | OVCAR-8 ovarian 102% | IGROV1 ovarian 107% | HS 578T breast 109%

O=C1NC(=S)NC(=O)C1=Cc1ccccc1
inactive: A549/ATCC NSCLC 101% | DU-145 prostate 122% | RXF 393 renal 115% | SF-295 CNS 97.9% | SF-539 CNS 103% | UACC-257 melanoma 115% | HCT-15 colon 99.5% | HT29 colon 139% | SNB-75 CNS 85.7% | SK-MEL-5 melanoma 98.7% | LOX IMVI melanoma 85.1% | SK-MEL-2 melanoma 196% | ACHN renal 100% | CAKI-1 renal 95% | MOLT-4 leukemia 115% | OVCAR-8 ovarian 110% | IGROV1 ovarian 119% | HS 578T breast 95.9%
